Screens as filed in PubChem BioAssay.
ATXN2 expr inh – inhibitors of ATXN2 expression; HEK-293 ATXN2-luciferase reporter, luminescence, 24 h; Potency, µM (titrated, usually from 57 µM), for inactives: top-dose activity change, negative = inhibition, hits mostly inhibitors; 0.72% of 360,000 active; AID 1745845; further: potency means the concentration at half of the fitted maximal effect; on the % scale 0 is the no-effect control and ±100 the full control effect; nearly all actives have a fitted effect of over 55% in size
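qHTS (up to 57 uM final) was run with 24 h compound exposure of reporter cells at 37 °C. Each well was multiplexed: SteadyGlo luminescence measured ATXN2-luciferase expression after a fluorogenic Gly-Phe-AFC viability readout (25 uM final).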
TGFb SMAD3 inh – inhibitors of TGF-b signaling. HepG2 CAGA-GFP TGF-b/SMAD3 reporter, GFP fluorescence, 18 h; TGF-beta stimulated, 500 pg/mL final. Potency, µM (top dose mostly 46.1 µM), inactives show at the top dose activity, negative = inhibition, most hits filed as inhibitors. 1.2% of 410,000 active; further: potency means the concentration at half of the fitted maximal effect; on the % scale 0 is the no-effect control and ±100 the full control effect; nearly all actives have a fitted effect of over 65% in size
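Inhibition of TGF-beta-driven CAGA-GFP reporter expression in HEPG2 cells is measured by cellular GFP fluorescence after 18 h stimulation with 500 pg/mL recombinant TGF-beta in 1% FBS medium at 37 degrees C.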
uPA surface inh – inhibitors of cell surface uPA generation. 0.31% of 330,000 active. cell surface uPA generation assay, qHTS. Potency, µM (doses to about 38.3 µM), without a hit: at the top dose activity change, negative = inhibition, usual class: inhibitors. AID 540303; active means well fitted inhibition curve with a large enough effect; inconclusive means small, poorly fitted or top-dose-only effect; inactive means no such curve, though single readings can be large or run the other way; tested in mouse RAW 264.7 cells; further: potency means the concentration at half of the fitted maximal effect; on the % scale 0 is the no-effect control and ±100 the full control effect; nearly all actives have a fitted effect of over 55% in size
Giardia killer – kills Giardia lamblia. activity change, % at 7.66 µM, hits read low. AID 540267. 0.15% of 340,000 active. Giardia lamblia trophozoite viability; in the data active means activity change below about -80%; inconclusive means between about -30% and that limit;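 further: parasites exposed to compound for two days anaerobically before the ATP read; on the % scale 0 is the no-effect control and ±100 the full control effect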
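ATP-content bioluminescence gauges trophozoite survival. Cells (100/well) receive compound and incubate anaerobically for 48 hrs at 37 deg C; detection reagent follows for 15-30 min at room temperature.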
ATXN viability – reduces viability in counter-screen for ATXN expression inhibitors | S2 cells (HEK-293 line with an ATXN2-luciferase reporter) viability, CellTiter-Fluor protease fluorescence, 24 h | Potency, µM (titrated, usually from 56.7 µM), hits mostly cytotoxic | 0.49% of 400,000 active | AID 651635; further: potency means the concentration at half of the fitted maximal effect; nearly all actives have a fitted effect of over 40% in size
HepG2 viability – HepG2 cytotoxicity, counter-screen for TGF-b inhibitors; AID 588856; 0.76% of 410,000 active; Potency, µM (titrated, usually from 46.1 µM), inactives show at the highest dose activity change, negative = cytotoxicity, actives largely listed as cytotoxic; HepG2 CAGA-GFP viability, ATP luminescence, 18 h; further: potency means the concentration at half of the fitted maximal effect
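CellTiter-Glo luminescence gave cytotoxicity after 18 hours at 37 degrees C. The cells were HepG2 CAGA-GFP in 1% FBS DMEM, stimulated with 500 pg/mL TGF-beta after compound addition. %Activity was normalised to no-cell wells (complete cell-killing) and DMSO (no toxicity), and curves were fitted and classified.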
* hit, by the source's call; i = inactive; ? = inconclusive; · = no result shown. The list is not random: actives were taken first. Their share in the collection is about 2.6%. Unless noted, the call rests on the fitted dose curve; in most records, active means well fitted curve in the direction sought with a large enough effect; inconclusive means small, poorly fitted or top-dose-only effect, or another doubt; inactive means no such curve, though single readings can be large; an effect the other way counts as inactive or inconclusive.

SMILES | ATXN2 expr inh | TGFb SMAD3 inh | uPA surface inh | Giardia killer | ATXN viability | HepG2 viability
Cc1cccc(CNC(=O)c2cnn(-c3nccc(-c4ccccc4C(F)(F)F)n3)c2C)n1 | · | · | · | · | i | ·
Cc1ccc(C(=O)NCC(c2cccs2)S(=O)(=O)c2cccs2)cc1 (stereo not given) | ? | ? | · | · | 20µM* | -24%
C=C(Br)COC(c1ccco1)[C@H](Cc1ccccc1)NC(=O)OC(C)(C)C (stereo not given in full) | · | ? | · | · | · | -28%
CC(C)c1ccc(/C=C2\C=Cc3ccccc32)cc1 | · | ? | · | · | · | -48%
COc1cccc(NC(=O)c2ccccc2OCC(=O)Nc2ccc(Br)cc2)c1 | · | ? | · | · | · | -12%
COc1ccccc1C1NC=C([N+](=O)[O-])C=C1[N+](=O)[O-] (stereo not given) | -26% | -15% | -9% | ? | ? | 5%
COc1ccc2c(c1)N(C)/C(=C/c1cccc[n+]1C)S2 | ? | -17% | 7.9µM* | 8 | ? | -37%
COc1ccc(NC(=S)N=Nc2c(O)[nH]c3ccccc23)cc1 | · | 6.3µM* | ? | -9 | ? | -22%
O=C(C=Cc1ccccc1)CC(c1ccccc1)N1CCOCC1 (stereo not given) | ? | ? | -16% | -19 | · | 13µM*
NC(Cc1ccc(Cl)cc1)c1csc(Nc2cc(Oc3ccccc3)ncn2)n1 (stereo not given) | -21% | ? | · | · | · | -114%
CC(CCc1ccccc1)NC(=O)c1cccc(F)c1 (stereo not given) | 2% | 11µM* | 5% | -15 | i | -44%
COc1cc(-c2nn3c(-c4cc(-c5ccccc5)n[nH]4)nnc3s2)cc(OC)c1OC | · | -2% | · | -9 | · | -8%
COc1cc(C(C[N+](=O)[O-])c2c(N)n(C)c(=O)n(C)c2=O)ccc1O (stereo not given) | ? | ? | -16% | 4 | ? | -41%
CC(=O)N/N=C/c1ccccc1OCCOc1cccc(C)c1 | · | 12% | 13µM* | -28 | ? | -9%
O=C(COC(=O)Cc1ccccc1F)Nc1ccc(F)cc1F | -10% | 1% | -1% | -8 | i | 3.5µM*
COC(=O)C1CCN(Cc2ccc3c(c2)CN(C(=O)c2sc(C)nc2C)CCO3)CC1 | · | · | · | · | i | ·
COc1ccccc1C(=O)N[C@@H]1c2ccccc2C2(CCN(Cc3cccnc3)CC2)[C@H]1O | · | · | · | · | i | ·
COc1cccc(CN2C(=O)NC(C)(C3CCN(Cc4cccc(O)c4)CC3)C2=O)c1OC (stereo not given) | · | · | · | · | i | ·
CN(C)c1ccc(/C=C/c2ccnc3ccc(O)cc23)cc1 | · | 19% | · | · | · | -36%
COc1ccc(NC(=O)CCS(=O)(=O)c2nc(-c3cccs3)cc(C(F)(F)F)n2)cc1OC | · | 16µM* | · | · | · | -106%
C=CCSc1nnc(C2CCCN(Cc3ccccc3O)C2)n1C (stereo not given) | · | · | · | · | i | ·
O=C(CN(CCc1c[nH]c2ccccc12)S(=O)(=O)c1ccccc1)N1CCCCCC1 | · | -8% | · | · | · | -12%
CCCCn1c(/C=N/Nc2nc3ccccc3[nH]2)nc2ccccc21 | ? | 11µM* | -3% | 1 | ? | -42%
COc1cc2ccccc2cc1C(=O)O | 0% | 0% | -4% | 1 | i | -11%
CC(=O)Nc1sc2c(c1-c1nc3ccccc3s1)CNC2 | 22µM* | · | · | · | · | ·
SMILES | ATXN2 expr inh | TGFb SMAD3 inh | uPA surface inh | Giardia killer | ATXN viability | HepG2 viability
Cc1ccc(-c2nc(CS(=O)CC(=O)NCCN3CCCCCC3)c(C)o2)cc1 (stereo not given) | · | 13µM* | -8% | -2 | · | -65%
N=c1n(CCN2CCCCC2)c2ccccc2n1CC(O)c1ccc(Cl)c(Cl)c1 (stereo not given) | 25µM* | ? | ? | 10 | ? | 11µM*
COC(=O)CCC(=O)Nc1sc(C)c(C)c1C(N)=O | 9% | -14% | 5% | -7 | i | 12%
Clc1ccc(Cn2cc(/C=N/n3cnnc3)c3ccccc32)c(Cl)c1 | -13% | ? | -2% | -24 | i | -5%
O=c1/c(=C/c2ccccn2)sc2nc3ccccc3n12 | -35% | -12% | 3% | -4 | i | -16%
CCc1ccc(C(O)c2ncc(-c3ccc(C(F)(F)F)cc3)[nH]2)cc1 (stereo not given) | -17% | 16µM* | · | · | i | -75%
CC(=O)Nc1ccc(S(=O)(=O)Nc2ccc3c(c2)CCC3)cc1 | -22% | -20% | 1% | 7 | i | -10%
C[C@H](CO)N1C[C@H](C)[C@H](CN(C)S(=O)(=O)c2ccccc2F)OCc2cnnn2CCCC1=O | 0% | 5% | · | · | i | -8%
CN(CC(=O)Nc1cccc(F)c1)C(=O)c1cccc(S(=O)(=O)N2CCN(c3ccc(F)cc3)CC2)c1 | ? | 13µM* | ? | 22 | i | -29%
CN(C)c1ccc(/C=C/c2ccnc3ccc(Cl)cc23)cc1 | · | ? | · | · | · | -34%
O=C(O)c1ccc(N/N=C/c2cn(Cc3ccccc3F)c3ccccc23)cc1 | 104% | 11µM* | 9% | 6 | i | -21%
Cc1cc(C2=NNC(=NC3CC3)SC2)c(C)n1-c1ccccc1 | · | ? | ? | ? | i | -34%
Cc1cc(C)c(S(=O)(=O)NCC(c2ccco2)S(=O)(=O)c2ccccc2)c(C)c1 (stereo not given) | · | -2% | · | · | · | 5%
COc1ccc(C(=O)N[C@H](C(=O)Nc2nc3ccccc3[nH]2)C(C)C)cc1 | -13% | ? | -5% | -4 | · | -4%
CCC1CN(CCNC(=O)c2cc(C(C)C)nn2C)Cc2cc(OC)ccc2O1 (stereo not given) | · | · | · | · | i | ·
O=C(Nc1ccccc1N1CCOCC1)c1ccc([N+](=O)[O-])o1 | -26% | -2% | -6% | -92* | ? | -16%
CCCCCCN1C[C@H](n2cc(COC(=O)c3ccccc3)nn2)[C@@H](O)C[C@@H]1c1ccc(C)cc1 | ? | ? | · | · | ? | 10µM*
CCc1ccc(C(=O)CC2(O)C(=O)N(CCc3ccccc3)c3ccc(Cl)cc32)cc1 (stereo not given) | ? | 13µM* | · | · | ? | 20µM*
CC(=O)OCC(=O)[C@@]12N=C(C)O[C@H]1C[C@H]1[C@@H]3CCC4=CC(=O)C=C[C@]4(C)[C@@H]3[C@@H](O)C[C@@]12C | -4% | · | · | · | · | ·
Cc1n[nH]c(C)c1CCc1nc2c3ccccc3nc(SCC(=O)Nc3ccc(F)cc3)n2n1 | ? | ? | · | · | ? | 13µM*
COc1ccc(S[C@@H](CCN2CC[C@H](NC(=O)OCc3ccccc3)CCC2=O)c2ccccc2)cc1 | -32% | 13µM* | -7% | 17 | ? | -39%
Cc1ccc2[nH]c(=O)c(C3C(C#N)=C(N)Oc4c3ccc3cccnc43)cc2c1 (stereo not given) | ? | 10µM* | -9% | 16 | · | -110%
